Source: PubChem BioAssay (National Center for Advancing Translational Sciences (NCATS))
An excerpt weighted towards active compounds, which were near 3.2% of everything screened.
LmPK inhibitor = inhibitors of Leishmania mexicana pyruvate kinase; actives 0.37% (n = 290,000); Potency, µM (series often up to 57.5 µM), for inactives: top-dose activity change, negative = inhibition, hits mostly inhibitors; purified LmPK, Kinase-Glo ATP luminescence, 1 h; AID 1721; Q27686
Target sequence (Q27686 whole entry, looked up): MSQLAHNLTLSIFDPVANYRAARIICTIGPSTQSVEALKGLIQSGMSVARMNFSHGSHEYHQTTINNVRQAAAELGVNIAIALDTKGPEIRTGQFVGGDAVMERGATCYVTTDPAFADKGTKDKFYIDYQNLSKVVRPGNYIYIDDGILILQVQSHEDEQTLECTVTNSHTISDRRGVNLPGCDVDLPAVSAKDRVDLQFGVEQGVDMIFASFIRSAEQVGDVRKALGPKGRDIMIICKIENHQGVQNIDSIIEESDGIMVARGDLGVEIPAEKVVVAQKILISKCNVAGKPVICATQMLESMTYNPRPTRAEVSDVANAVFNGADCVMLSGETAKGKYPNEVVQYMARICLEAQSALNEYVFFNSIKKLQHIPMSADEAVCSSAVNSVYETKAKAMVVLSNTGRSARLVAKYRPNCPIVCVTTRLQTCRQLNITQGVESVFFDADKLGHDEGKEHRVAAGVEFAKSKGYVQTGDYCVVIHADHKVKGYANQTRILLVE
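In 50 mM imidazole pH 7.2 with 7 mM MgCl2, LmPK (0.1 nM) turned over PEP (0.5 mM) and ADP (0.1 mM) for 1 h at room temperature. Luciferase read-out of ATP.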
Tb PYK inh = inhibitors of Trypanosoma brucei pyruvate kinase | Potency, µM (titrated, usually from 76.8 µM), inactives show at the top dose activity, negative = inhibition, most hits filed as inhibitors | Q57TT1 | actives 0.12% (n = 410,000) | TbPYK enzyme, Kinase-Glo Plus ATP luminescence, 45 min; further: nearly all actives have a fitted effect of over 50% in size
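Enzyme and substrate buffer are dispensed first and compound is pin-transferred. ADP at 130 uM final then starts the reaction, which runs 45 min at room temperature. Detection reagent is added for 10 min before luminescence is imaged.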
AMA1 RON2 block = inhibitors of Plasmodium falciparum AMA1-RON2 interaction | Potency, µM (highest dose often 58.2 µM), for the others: top-dose activity change, negative = inhibition, most hits filed as inhibitors | actives 0.2% (n = 360,000) | AlphaScreen AMA1-biotinylated RON2 peptide binding | AID 720542;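 further: 0% = vehicle wells and -100% = peptide control; nearly all actives have a fitted effect of over 45% in size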
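AMA1 (3D7) with his tag at 25 nM final met compounds first, then biotinylated RON2 peptide at 25 nM; detection used donor plus acceptor beads, 10 µg/mL apiece, read by AlphaScreen after 30 min at room temperature.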
RE007 growth inh = less growth of the S. pombe RE007 Vpr strain; S. pombe RE007 Vpr strain, BacTiter-Glo ATP luminescence, 24 h; Potency, µM (titrated, usually from 92.2 µM), for inactives: at the top dose activity change, negative = less growth, usual class: inhibitors; actives 0.21% (n = 360,000); AID 651644; active means well fitted falling curve with a large enough effect; inconclusive means small, poorly fitted or top-dose-only effect; inactive means no such curve, though single readings can be large or run the other way; further: nearly all actives have a fitted effect of over 50% in size
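Fission yeast strain RE007, carrying one chromosomally integrated HIV-1 vpr copy, was seeded at OD 0.01 in PMG+AL medium with 23 nL pinned compound. After 24 h at 30 °C and 99% humidity, viability was read by BacTiter-Glo luminescence.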
Sm TGR block = inhibitors of Schistosoma mansoni thioredoxin glutathione reductase | Q962Y6 | purified TGR, DTNB reduction, TNB absorbance 405 nm | Potency, µM (series often up to 114 µM), for the others: at the highest dose activity change, negative = inhibition, hits mostly inhibitors | actives 3% (n = 360,000) | AID 485364; further: nearly all actives have a fitted effect of over 60% in size
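Kinetic colorimetric format: TGR-catalysed, NADPH-driven DTNB reduction monitored via TNB absorbance. Enzyme dispensed at 20 nM; compound exposure 15 min at room temperature before reaction start.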
The depositor's hits bear a star; ? = inconclusive; . = no result shown; [ ] = dose if it differs, or a comment. Unless noted, the call rests on the fitted dose curve; in most records, active means well fitted curve in the direction sought with a large enough effect; inconclusive means small, poorly fitted or top-dose-only effect, or another doubt; inactive means no such curve, though single readings can be large; an effect the other way counts as inactive or inconclusive. Unless noted, on the % scale 0 is the no-effect control and ±100 the full control effect; potency means the concentration at half of the fitted maximal effect.

SMILES	LmPK inhibitor	Tb PYK inh	AMA1 RON2 block	RE007 growth inh	Sm TGR block
CCOC(=O)c1nnn(-c2nonc2N)c1-c1ccc(Br)cc1	6%	0%	-4%	13%	25%
Cc1ccc(CNS(=O)(=O)c2cc(F)ccc2CN2C(=O)c3cccnc3C2=O)o1	4%	-11%	0%	-14%	25µM*
Cc1cc(C(=O)NNC(=O)/C=C/c2ccco2)c(C)o1	.	-9%	-2%	-5%	2.8µM*
CCn1cc(C(=O)NCc2ccco2)c(=O)c2cc(S(=O)(=O)N3CCCCCC3)ccc21	-1%	3%	67%	-18%	?
CCN1CCN(Cc2c(O)ccc3c2O/C(=C\C=C\c2ccccc2OC)C3=O)CC1	1%	-25%	-11%[11.6 µM]	-24%	?
COc1ccc(CCn2c(=O)c3cccnc3n(CC(=O)Nc3ccc(C)cc3C)c2=O)cc1OC	.	1%	.	.	9%
CCCCc1nc2c(c3c1C[C@H](C)OC3)CN(S(=O)(=O)CCCC)CC2	0%[11.5 µM]	.	.	.	.
Cc1ccc2c(=O)cc(C(=O)Nc3nnc(CC(C)C)s3)oc2c1C	.	3%	.	.	11%
FC(F)(F)c1cc(-c2ccco2)nc(NCc2cccnc2)n1	8%	-3%	-4%	3%	45µM*
CC(c1ccccc1)N1C(=O)CC(Sc2ncccc2C(=O)O)C1=O (stereo not drawn)	-6%	6%	-1%	3%	35µM*
COc1ccc(NC(=O)c2c(NCc3ccc(C)o3)sc3c2CCCCC3)c(OC)c1	.	?	.	.	2.8µM*
COc1cccc(-c2nc3c(c(SCC(=O)N4CCOCC4)n2)Cc2c(CO)cnc(C)c2O3)c1	7%	1%	-12%	-5%	?
CCCNC(=O)c1c(NC(=O)c2ccccc2)sc2c1CCC(C(C)(C)C)C2 (stereo not drawn)	.	2%	.	.	2%
CCN1CCN(C(c2ccccc2Cl)c2c(O)cc(C)n(Cc3ccco3)c2=O)CC1 (stereo not drawn)	.	5%	.	.	4µM*
COc1ccc(N2CCN(C3(c4ccccc4)C(=O)c4ccccc4C3=O)CC2)cc1	.	-4%	.	.	10%
O=C(C(Cc1ccccc1)n1cccc1)N1CCc2ccccc21 (stereo not drawn)	3%	-2%	-29%	-10%	35µM*
Cc1oc(=O)c(NC(=O)c2ccccc2)cc1C(=O)c1ccccc1	-12%	-20%	14%	20µM*	22µM*
CCN(c1ccc(Cl)cc1)S(=O)(=O)c1nnc(NC(=O)C2CCCCC2)s1	.	-1%	.	.	3%
COc1ccc(-c2n[nH]c(=S)n2-c2ccc3c(c2)OCCO3)cc1	?	?	57%	4%	-1%
O=C(CCl)Nc1ccc(-c2ccccc2)cc1	-2%	-3%	-1%	4%	4.5µM*
O=C(/C=C/c1ccco1)NC1CCCC1	1%	-5%	5%	-8%	4.5µM*
CCn1cc(C(=O)NCc2ccco2)c(=O)c2cc(S(=O)(=O)N3CCc4ccccc4C3)ccc21	7%	1%	-8%	-7%	14µM*
Cc1sc(NC(=O)CCl)c(C(=O)c2ccccc2)c1C	6%	-17%	-10%	0%	7.9µM*
COc1ccc(C(=O)n2cc(C(=O)c3cc(C)ccc3O)cn2)cc1	-4%	-6%	-11%	7%	7%
Cc1ccc(CNC(=O)C2c3ccccc3C(=O)N(C)C2c2c[nH]c3ccccc23)o1 (stereo not drawn)	-1%	-11%	-4%	-12%	50µM*
SMILES	LmPK inhibitor	Tb PYK inh	AMA1 RON2 block	RE007 growth inh	Sm TGR block
NC(N)=NS(=O)(=O)c1ccc(NC(=S)NC(=O)c2ccncc2)cc1	-1%	1%	14%	3%	20µM*
COc1ccc(OC)c(C2=NO[C@@](CC(=O)O)(C(=O)Nc3ccc4c(c3)OCCO4)C2)c1	0%	4%	15%	11%	13µM*
O=C(COc1ccc(F)cc1)Nc1ccc(S(=O)(=O)N(Cc2ccccc2)c2ccccc2)cc1	.	5%	.	.	1%
c1ccc(OCc2noc(CN3CC[C@@H]4CCCC[C@H]4C3)n2)cc1	1%	4%	10%	-21%	6%[57.1 µM]
CCOC(=O)c1cccnc1SC(CC)C(=O)NCc1ccco1 (stereo not drawn)	14%	-6%	3%	2%	-17%
CCc1ccc(S(=O)(=O)Nc2ccc3oc(C)c(C(=O)OCCOC)c3c2)cc1	.	0%	.	.	2%
COc1cccc(C(=O)NC(=S)Nc2ccc3[nH]c(=O)[nH]c3c2)c1	10%	-7%	20%	6%	?
O=C(O)c1ccccc1NC(c1ccccc1)c1ccc2cccnc2c1O (stereo not drawn)	.	151%	-9%	-9%	.
COc1ccc(CSCCc2n[nH]c(=S)n2-c2ccccc2)cc1C	1%	?	47%	8%	9%
CC(=O)c1ccc(/C=C/c2nc3ccccc3n2C)o1	?	-15%	0%	?	3.5µM*
O=C(/C=C/c1ccco1)Nc1cccc(C(=O)Nc2ccccc2C(=O)O)c1	10%	?	-1%	5%	4µM*
COc1ccc(C(=O)Nc2ccccc2C(=O)N/N=C/c2ccncc2)cc1OC	14µM*	-29%	2%	8.9µM*	-1%
CC(C)(C)CN1CCNC[C@H]1Cc1cccc2ccccc12	.	-3%	-1%	-13%	22µM*
Nn1cnc2scc(-c3ccco3)c2c1=O	-3%	2%	-5%	-12%	35µM*
N#C/C(=C(/O)CCl)c1nc2c(s1)CCc1ccccc1-2	3%	-6%	-15%	3%	7.9µM*
O=C(Nc1ccc(F)cc1)Nc1ccc(S(=O)(=O)N2CCCC2)cc1	.	1%	-3%	4%	-12%
CCN(CC(=O)Nc1ccc(OC)c(OC)c1)CC(=O)Nc1ccccc1C(F)(F)F	3%	-16%	66%	-19%	?
CC1Cc2cc(S(=O)(=O)CCC(=O)Nc3ccc(OC(F)(F)F)cc3)ccc2N1C(=O)C1CC1 (stereo not drawn)	.	-8%	.	.	-1%
COc1cc2cc(C(c3nnnn3C3CCCC3)N3CCCCC3)c(=O)[nH]c2cc1OC (stereo not drawn)	3%	-1%	-27%	-4%	-32%
O=C(COc1cccc2c1CCN(Cc1ccccc1F)C2=O)N1CCOCC1	-2%	.	.	.	5%
CC(OC(=O)c1ccccc1C(=O)N(C)c1ccccc1)C(=O)Nc1ccc(C(N)=O)cc1 (stereo not drawn)	.	-18%	1%	20%	-7%
O=C1N=c2ccc([N+](=O)[O-])cc2=C1c1sc(=O)[nH]c1O	?	-30%	-9%	-3%	-16%
Cc1ncc(CO)c2c1Oc1nc(-c3ccc(Cl)cc3)nc(SCC(=O)N3CCCCC3)c1C2	.	-9%	.	.	40µM*
NNC(=O)CNC(c1ccccc1)c1cc(Br)ccc1NC(=O)CCN1CCOCC1 (stereo not drawn)	6%	-7%	5%	12%	18µM*
CCN(C(=O)c1cn(CC(C)C)c(=O)c2cc(OC)c(OC)cc12)c1cc(OC)ccc1OC	.	2%	.	.	-4%
